Results published in the supplement of paper PMC7411054.
Counter-ions that a name gives are not always drawn.

How the values were obtained:
Assay in all cases: phenotypically active (imaging signature differs from DMSO and reproducible) at any of 0.3-9 uM (binary (1 = active, 0 = inactive)); higher = active
Conditions in all cases: treatment time: 24 h
A549-ACTB-RAB5A = system: A549-ACTB-RAB5A
How it was run: (§1)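 Live-cell features were measured per well and normalised to solvent control wells after fifteen gene-edited A549, HepG2 and WPMY1 reporter lines had been treated for 24 h at 0.3, 1, 3 or 9 µM in four wells each. A condition was deviating when ≥3 of 4 wells sat beyond the 95th percentile of control Euclidean distances. It was reproducible when the median replicate Pearson correlation exceeded the 95th percentile of non-replicates. Phenotypic activity demanded both.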

A549-CANX-COX4 = system: A549-CANX-COX4
How it was run: as §1

A549-GM130-SQSTM1 = system: A549-GM130-SQSTM1
How it was run: as §1

A549-TP53BP1-CLTA = system: A549-TP53BP1-CLTA
How it was run: as §1

A549-TUBA1B-RELA = system: A549-TUBA1B-RELA
How it was run: as §1

HepG2-ACTB-RAB5A = system: HepG2-ACTB-RAB5A
How it was run: as §1

HepG2-CANX-COX4 = system: HepG2-CANX-COX4
How it was run: as §1

HepG2-GM130-SQSTM1 = system: HepG2-GM130-SQSTM1
How it was run: as §1

HepG2-TP53BP1-CLTA = system: HepG2-TP53BP1-CLTA
How it was run: as §1

HepG2-TUBA1B-RELA = system: HepG2-TUBA1B-RELA
How it was run: as §1

WPMY1-ACTB-RAB5A = system: WPMY1-ACTB-RAB5A
How it was run: as §1

WPMY1-CANX-COX4 = system: WPMY1-CANX-COX4
How it was run: as §1

WPMY1-GM130-SQSTM1 = system: WPMY1-GM130-SQSTM1
How it was run: as §1

WPMY1-TP53BP1-CLTA = system: WPMY1-TP53BP1-CLTA
How it was run: as §1

WPMY1-TUBA1B-RELA = system: WPMY1-TUBA1B-RELA
How it was run: as §1

Measured: phenotypically active

C=C(C)[C@H]1CN[C@H](C(=O)O)[C@H]1CC(=O)O [Kainic acid]
inactive: A549-ACTB-RAB5A 0 | A549-CANX-COX4 0 | A549-GM130-SQSTM1 0 | A549-TP53BP1-CLTA 0 | A549-TUBA1B-RELA 0 | HepG2-ACTB-RAB5A 0 | HepG2-CANX-COX4 0 | HepG2-GM130-SQSTM1 0 | HepG2-TP53BP1-CLTA 0 | HepG2-TUBA1B-RELA 0 | WPMY1-ACTB-RAB5A 0 | WPMY1-CANX-COX4 0 | WPMY1-GM130-SQSTM1 0 | WPMY1-TP53BP1-CLTA 0 | WPMY1-TUBA1B-RELA 0

O=P1(NCCCl)OCCCN1CCCl (stereo not given) [ifosfamide]
inactive: A549-ACTB-RAB5A 0 | A549-CANX-COX4 0 | A549-GM130-SQSTM1 0 | A549-TP53BP1-CLTA 0 | A549-TUBA1B-RELA 0 | HepG2-ACTB-RAB5A 0 | HepG2-CANX-COX4 0 | HepG2-GM130-SQSTM1 0 | HepG2-TP53BP1-CLTA 0 | HepG2-TUBA1B-RELA 0 | WPMY1-ACTB-RAB5A 0 | WPMY1-CANX-COX4 0 | WPMY1-GM130-SQSTM1 0 | WPMY1-TP53BP1-CLTA 0 | WPMY1-TUBA1B-RELA 0

CC(C)C[C@H](CN)CC(=O)O [pregabalin]
inactive: A549-ACTB-RAB5A 0 | A549-CANX-COX4 0 | A549-GM130-SQSTM1 0 | A549-TP53BP1-CLTA 0 | A549-TUBA1B-RELA 0 | HepG2-ACTB-RAB5A 0 | HepG2-CANX-COX4 0 | HepG2-GM130-SQSTM1 0 | HepG2-TP53BP1-CLTA 0 | HepG2-TUBA1B-RELA 0 | WPMY1-ACTB-RAB5A 0 | WPMY1-CANX-COX4 0 | WPMY1-GM130-SQSTM1 0 | WPMY1-TP53BP1-CLTA 0 | WPMY1-TUBA1B-RELA 0

COc1cc2c(cc1OC)[C@@]13CCN4CC5=CCO[C@H]6CC(=O)N2[C@H]1[C@H]6[C@H]5C[C@H]43 [Brucine]
inactive: A549-ACTB-RAB5A 0 | A549-CANX-COX4 0 | A549-GM130-SQSTM1 0 | A549-TP53BP1-CLTA 0 | A549-TUBA1B-RELA 0 | HepG2-ACTB-RAB5A 0 | HepG2-CANX-COX4 0 | HepG2-GM130-SQSTM1 0 | HepG2-TP53BP1-CLTA 0 | HepG2-TUBA1B-RELA 0 | WPMY1-ACTB-RAB5A 0 | WPMY1-CANX-COX4 0 | WPMY1-GM130-SQSTM1 0 | WPMY1-TP53BP1-CLTA 0 | WPMY1-TUBA1B-RELA 0

CNCC(O)c1ccc(O)c(OC)c1 (stereo not drawn) [Metanephrine hydrochloride DL]
inactive: A549-ACTB-RAB5A 0 | A549-CANX-COX4 0 | A549-GM130-SQSTM1 0 | A549-TP53BP1-CLTA 0 | A549-TUBA1B-RELA 0 | HepG2-ACTB-RAB5A 0 | HepG2-CANX-COX4 0 | HepG2-GM130-SQSTM1 0 | HepG2-TP53BP1-CLTA 0 | HepG2-TUBA1B-RELA 0 | WPMY1-ACTB-RAB5A 0 | WPMY1-CANX-COX4 0 | WPMY1-GM130-SQSTM1 0 | WPMY1-TP53BP1-CLTA 0 | WPMY1-TUBA1B-RELA 0

COc1ccc(C(=O)Cc2c(CCN(C)C)cc3c(c2OC)OCO3)c(C(=O)O)c1OC [Narcétine]
inactive: A549-ACTB-RAB5A 0 | A549-CANX-COX4 0 | A549-GM130-SQSTM1 0 | A549-TP53BP1-CLTA 0 | A549-TUBA1B-RELA 0 | HepG2-ACTB-RAB5A 0 | HepG2-CANX-COX4 0 | HepG2-GM130-SQSTM1 0 | HepG2-TP53BP1-CLTA 0 | HepG2-TUBA1B-RELA 0 | WPMY1-ACTB-RAB5A 0 | WPMY1-CANX-COX4 0 | WPMY1-GM130-SQSTM1 0 | WPMY1-TP53BP1-CLTA 0 | WPMY1-TUBA1B-RELA 0

CC(C)NCC(O)c1ccc(N)c(C#N)c1 (stereo not given) [Cimaterol]
inactive: A549-ACTB-RAB5A 0 | A549-CANX-COX4 0 | A549-GM130-SQSTM1 0 | A549-TP53BP1-CLTA 0 | A549-TUBA1B-RELA 0 | HepG2-ACTB-RAB5A 0 | HepG2-CANX-COX4 0 | HepG2-GM130-SQSTM1 0 | HepG2-TP53BP1-CLTA 0 | HepG2-TUBA1B-RELA 0 | WPMY1-ACTB-RAB5A 0 | WPMY1-CANX-COX4 0 | WPMY1-GM130-SQSTM1 0 | WPMY1-TP53BP1-CLTA 0 | WPMY1-TUBA1B-RELA 0

C=CCC1(C(C)C#CCC)C(=O)NC(=O)N(C)C1=O (stereo not given) [methohexital]
inactive: A549-ACTB-RAB5A 0 | A549-CANX-COX4 0 | A549-GM130-SQSTM1 0 | A549-TP53BP1-CLTA 0 | A549-TUBA1B-RELA 0 | HepG2-ACTB-RAB5A 0 | HepG2-CANX-COX4 0 | HepG2-GM130-SQSTM1 0 | HepG2-TP53BP1-CLTA 0 | HepG2-TUBA1B-RELA 0 | WPMY1-ACTB-RAB5A 0 | WPMY1-CANX-COX4 0 | WPMY1-GM130-SQSTM1 0 | WPMY1-TP53BP1-CLTA 0 | WPMY1-TUBA1B-RELA 0

CN1C(CC(O)c2ccccc2)CCCC1CC(O)c1ccccc1 (stereo not given) [Lobelanidine hydrochloride]
inactive: A549-ACTB-RAB5A 0 | A549-CANX-COX4 0 | A549-GM130-SQSTM1 0 | A549-TP53BP1-CLTA 0 | A549-TUBA1B-RELA 0 | HepG2-ACTB-RAB5A 0 | HepG2-CANX-COX4 0 | HepG2-GM130-SQSTM1 0 | HepG2-TP53BP1-CLTA 0 | HepG2-TUBA1B-RELA 0 | WPMY1-ACTB-RAB5A 0 | WPMY1-CANX-COX4 0 | WPMY1-GM130-SQSTM1 0 | WPMY1-TP53BP1-CLTA 0 | WPMY1-TUBA1B-RELA 0

CC[C@H]1C2C[C@H]3[C@@H]4N(C)c5ccccc5[C@]45C[C@H](C2[C@H]5O)N3[C@@H]1O (stereo not given in full) [Ajmaline]
inactive: A549-ACTB-RAB5A 0 | A549-CANX-COX4 0 | A549-GM130-SQSTM1 0 | A549-TP53BP1-CLTA 0 | A549-TUBA1B-RELA 0 | HepG2-ACTB-RAB5A 0 | HepG2-CANX-COX4 0 | HepG2-GM130-SQSTM1 0 | HepG2-TP53BP1-CLTA 0 | HepG2-TUBA1B-RELA 0 | WPMY1-ACTB-RAB5A 0 | WPMY1-CANX-COX4 0 | WPMY1-GM130-SQSTM1 0 | WPMY1-TP53BP1-CLTA 0 | WPMY1-TUBA1B-RELA 0

O=C1CN=C(c2ccccc2)c2cc(Cl)ccc2N1CC(F)(F)F [halazepam]
inactive: A549-ACTB-RAB5A 0 | A549-CANX-COX4 0 | A549-GM130-SQSTM1 0 | A549-TP53BP1-CLTA 0 | A549-TUBA1B-RELA 0 | HepG2-ACTB-RAB5A 0 | HepG2-CANX-COX4 0 | HepG2-GM130-SQSTM1 0 | HepG2-TP53BP1-CLTA 0 | HepG2-TUBA1B-RELA 0 | WPMY1-ACTB-RAB5A 0 | WPMY1-CANX-COX4 0 | WPMY1-GM130-SQSTM1 0 | WPMY1-TP53BP1-CLTA 0 | WPMY1-TUBA1B-RELA 0
